From PubChem BioAssay
A selection: hits, their analogues and other compounds. The true share with any hit is near 2.3%.
aSyn yeast inh: rescues yeast growth from alpha-synuclein toxicity | 370,000 tested, 0.14% active | Potency, µM (top dose mostly 46.1 µM), for the others: at the top dose growth rescue (activation), usual class: activators | AID 652106 | Yeast expressing alpha-synuclein, growth rescue, BacTiter-Glo, 24 h; also: % of control where 0% means no effect; nearly all actives have a fitted effect of over 65% in size
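Screening used galactose-induced yeast with toxic alpha-synuclein levels, exposed to compound for 24 hr at 30 deg C. Cell growth, read with BacTiter-Glo luminescence, gave the measured signal.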
uPA surface inh: cell surface uPA generation inhibition; 330,000 tested, 0.31% active; cell surface uPA generation assay, qHTS; Potency, µM (titrated, usually from 38.3 µM), without a hit: at the highest dose activity change, negative = inhibition, usual class: inhibitors; active = well fitted inhibition curve with a large enough effect; inconclusive = small, poorly fitted or top-dose-only effect; inactive = no such curve, though single readings can be large or run the other way; tested in mouse RAW 264.7 cells; also: % is scaled to controls: 0 for no effect and ±100 for the full control effect; nearly all actives have a fitted effect of over 55% in size
Abeta rescue: compounds reversing amyloid beta toxicity in yeast. yeast expressing A-beta42, growth rescue, OD600, 48 h; response scale: 0% DMSO, 100% iron-clioquinol control. Potency, µM (top dose mostly 46.1 µM), most hits filed as activators. 410,000 tested, 0.063% active. AID 1347071; also: nearly all actives have a fitted effect of over 55% in size
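Yeast A-beta toxicity model in growth medium with pinned compounds, 48 h at 30 C; growth read as absorbance at 600 nm. Normalized to FeCl3/clioquinol equimolar mix (positive) and DMSO (negative).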
BCR signal inh: chronic active BCR signaling inhibition. 340,000 tested, 0.05% active. Potency, µM (top dose mostly 46.1 µM), for inactives: at the highest dose activity change, negative = inhibition, usual class: inhibitors. ABC-DLBCL IkBa-CBG/CBR reporter, luminescence ratio, 4 h. AID 493014; active = well fitted inhibition curve with a large enough effect in the signal ratio, with a control signal flat, not every such curve was filed as active; inconclusive = small, poorly fitted or top-dose-only effect, or effect the other way, or a change in a side signal; the % refers to the signal ratio;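 also: plate controls were basal doxycycline-induced cells for no effect and cells given 10 µM MG132 for full effect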
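Doxycycline induced both beetle luciferases in TMD8 lymphoma cells; IKK-driven degradation limits the IkappaBalpha-fused green signal, while red luminescence normalises for cell number and nonspecific effects. Compounds tested up to 46 uM, 4 hrs.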
TDP43 rescue: rescues yeast growth from TDP-43 toxicity. TDP-43 expressing yeast growth rescue, BacTiter-Glo, 24 h. Potency, µM (titrated, usually from 46.1 µM), for inactives: at the top dose growth rescue (activation), hits mostly activators. 410,000 tested, 1.8% active. AID 652104; also: % of control where 0% means no effect; nearly all actives have a fitted effect of over 50% in size
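Readout is BacTiter-Glo luminescence of cell growth, so inhibitors register as activators. TDP-43-expressing yeast at OD600=0.02 in galactose medium, after raffinose pregrowth to mid-log, were incubated with compound for 24 hr at 30 deg C.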
FUS yeast rescue: FUS proteinopathy suppression in yeast; S. cerevisiae FUS-expressing, growth rescue, OD600, 24 h; Potency, µM (series often up to 76.6 µM), hits mostly activators; 390,000 tested, 0.24% active; AID 1347120;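 also: plate controls were DMSO vehicle for no effect and reference control for full effect; nearly all actives have a fitted effect of over 55% in size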
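Restored growth of FUS-toxic S. cerevisiae, read as 600 nm absorbance after 24 h at 30C in galactose medium (starting OD 0.005). Controls CP55940 and DMSO.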
Starred values were filed as active, the others as inactive; i = inactive; u = inconclusive; x = no result given; [ ] = another dose, or the depositor's remark. Unless noted, calls follow the shape of the dose curve; as a rule, active = well fitted curve in the direction sought with a large enough effect; inconclusive = small, poorly fitted or top-dose-only effect, or another doubt; inactive = no such curve, though single readings can be large; an effect the other way counts as inactive or inconclusive. Potency is read from the fitted curve at half-maximal effect.

SMILES	aSyn yeast inh	uPA surface inh	Abeta rescue	BCR signal inh	TDP43 rescue	FUS yeast rescue
C=C1C(=O)[C@]23C[C@H]1CCC2[C@]1(C)C(=O)CC[C@@](C)(C(=O)O)C1C[C@@H]3O (stereo partly specified)	16µM*	x	i	x	13µM*	i
COc1cc(OC)cc(C(=O)N2CCN(C(=O)c3ccc(OC)c(OC)c3)CC2)c1	0%	-2%	i	9%	2%	i
CC(C)c1ccc(NC(=O)COc2ccccc2)cc1	-7%	4%	i	u	10µM*	i
COc1ccc2c(c1OC)C(=O)N1N=C(c3ccc(Cl)cc3)CC21 (stereo unspecified)	10%	-7%	i	u	35µM*	i
COCc1cc(=O)[nH]c(-c2csc(C)n2)n1	0%	2%	i	1%	5%	i
CCOCCCn1c(=S)[nH]c2cc(C(=O)NCc3ccc(F)cc3)ccc2c1=O	0%	-2%	i	3%	-5%	i
COC(=O)c1cccc(NC(=O)c2cccc([N+](=O)[O-])c2)c1	0%	1%	i	-7%	13µM*	i
CCC(C)Nc1nc(-c2cccc(OC)c2O)nc2ccccc12 (stereo unspecified)	-9%	-10%	i	u	11µM*	i
O=C(NCc1ccccc1Cl)c1cc2ccccc2o1	x	x	i	x	11µM*	i
Cc1c(C(=O)NCc2ccccc2)sc2nc3n(c(=O)c12)CCCCC3	x	x	i	x	u	i
c1csc(-c2nc3c4ccccc4c4ccccc4c3[nH]2)c1	3%	-15%	i	u	20µM*	i
COc1cccc(NC(=O)c2cc(-c3ccccn3)nc3ccccc23)c1	-3%	3%	i	-3%	25µM*	x
Cc1cc(-c2nnc(CCC(=O)N(CC3CCC3)CC3CCCO3)o2)no1 (stereo unspecified)	-2%	0%	i	0%	0%[9.22 µM]	i
O=C(CN(c1cccc([N+](=O)[O-])c1)S(=O)(=O)c1ccccc1)N(Cc1ccccc1)Cc1ccccc1	-3%	9%	i	-1%	6%	i
Cc1occc1C(=O)n1cnc2ccccc21	x	x	x	-5%	x	x
CCN(Cc1ccccc1)S(=O)(=O)CCNC(=O)c1ccccc1	2%	10%	i	1%	10%	x
CC(=O)Oc1ccc2c(=O)oc(-c3ccccc3C)nc2c1	-1%	-11%	i	u	14µM*	i
CC(C)NC(=S)N/N=C/c1cccs1	-8%	-9%	u	u	9%	i
Cc1cccc(NC(=O)[C@@H]2CC(=O)O[C@@H]2c2ccccc2)c1C	x	x	x	x	x	i
Cc1ccc(C)c(N2CCN(C(=O)Cn3ncc4ccsc4c3=O)CC2)c1	16µM*	x	i	x	-6%	u
Cc1c(Cl)cccc1-n1c(CCC(=O)O)ccc1-c1cccs1	x	x	i	x	u	u
c1ccc(-c2c3ccccc3nc3[nH]c4ccccc4c23)cc1	-23%	-22%	u	u	u	i
CC1CCCN(c2ncnc3c2cnn3-c2ccc(Cl)cc2)C1 (stereo unspecified)	-1%	2.2µM*	i	-2%	14µM*	i
Cc1ccccc1NC(=O)c1ccccc1-c1ccccc1	-4%	-1%	i	1%	-11%	i
CN(C(=O)COC(=O)c1ccccc1Nc1ccccc1)c1c(N)n(Cc2ccccc2)c(=O)[nH]c1=O	-5%	5%	i	-9%	-22%	35µM*
O=C(Nc1nc2cc3c(cc2s1)OCCO3)C1CCCCC1	-27%	u	i	u	25µM*	i
Cc1cc([N+](=O)[O-])ccc1NCc1ccc2ccccc2c1	0%	-3%	i	u	-24%	i
